This is a sample that favours compounds with a hit; in the whole collection about 6.5% have one here.
DPM-DC inhibit: S. pneumoniae DPM-DC inhibitors, primary screen, biochemical, PK/LDH-coupled NADH fluorescence. diphosphomevalonate decarboxylase (Streptococcus pneumoniae D39). purified DPM-DC. calls only at 10 µM. 0.49% of 65,000 active. AID 556, 2006;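 active = the 320 compounds with the highest percent inhibition in the single-dose primary screen, excluding strongly autofluorescent ones, cut at about 32% in these data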;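 note: kinetic rate of NADH fluorescence loss reporting ADP formed by the decarboxylase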
NADH enzymes: inhibitors of PK/LDH coupling enzymes, profiling panel, artefact control, biochemical, MLSMR library; coupled PK/LDH NADH assays, four targets; IC50, µM (top dose mostly 10 µM); 0.02% of 65,000 active;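 active = single-dose screening hits from any of four coupled enzyme assays that gave an IC50 when retested across doses; inconclusive = no clear call, values can overlap the other calls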;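 note: the DPM-DC format reads NADH fluorescence rather than 340 nm absorbance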
Autofluor 339: intrinsic fluorescence of library compounds, ex339/em460 – biochemical, MLSMR library, data from DPM-DC assay, artefact control, profiling panel; compound autofluorescence, ex339/em460 nm, NADH buffer; hits give high values; 1 = no-compound wells, NADH background; fluorescence fold increase at 10 µM; 5.5% of 65,000 active; AID 709, 2007;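 active = at 10 µM, mean starting fluorescence two-fold or more over control wells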;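 note: signal is the first read of a kinetic run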
A340 absorber: compound light absorbance at 340 nm, profiling panel, artefact control, biochemical, MLSMR library, data from PS, PMK, MK assays; compound absorbance at 340 nm, fold over control; fold change at 10 µM; 65,000 tested, under 10 active; AID 708, 2007;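 active = at 10 µM dose, initial 340 nm absorbance at least 2 fold that of control wells; inactive = change under 2 fold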;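 note: initial absorbance extrapolated from kinetic A340 decline of NADH oxidation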
MK inhibit: S. pneumoniae MK inhibitors, primary screen, biochemical, PK/LDH-coupled NADH absorbance; inhibition, % at 10 µM; 0.48% of 65,000 active; mevalonate kinase [Streptococcus pneumoniae D39]; AID 555, 2006; purified MK, PK/LDH-coupled NADH absorbance 340 nm;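 active = ranked among the strongest by inhibition in the single 10 µM screen, a fixed top-ranked set picked for dose follow-up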
PMK inhibit: S. pneumoniae PMK inhibitors, primary screen, biochemical, mevalonate pathway, pilot trial included; purified PMK, PK/LDH-coupled NADH absorbance 340 nm; inhibition, % at 10 µM; 0.49% of 65,000 active; AID 539, 2006;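 active = top-ranked compounds by inhibition in the single 10 µM screen, taking a fixed number of the strongest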
Large screens that a line does not name were inactive.

CCOC(=O)c1c(C)noc1CP(=O)(c1ccccc1)c1ccccc1	none
Cc1cccc(S(=O)(=O)c2c(N)n(/N=C/c3cccnc3)c3nc4ccccc4nc23)c1	Autofluor 339 3.69 (not shown: DPM-DC inhibit)
O=C(CCc1nc(-c2ccccc2F)no1)NCCc1ccccc1Cl	none
COc1cc2nc3c4ccccc4n(CC#N)c3nc2cc1OC	Autofluor 339 3.8 (not shown: DPM-DC inhibit)
COc1ccc2[nH]c(=O)c(CN(C(=O)NC3CCCCC3)C3CCCC3)cc2c1	Autofluor 339 2.5
O=C1C(=C2CCCCC2)SC(=S)N1Cc1ccco1	none
CC(C)CC(=O)N1CCN(Cc2cccc(F)c2)CC1	MK inhibit 59.0
Cc1ccc(-c2cn3nc(C)c(C)nc3n2)cc1	Autofluor 339 2.9 (not shown: DPM-DC inhibit)
C(=C\c1ccccc1)/CSc1nnc(-c2cccnc2)o1	none
CCOC(=O)N1CCN(C(=O)Nc2ccc3nc(-c4ccccn4)c(-c4ccccn4)nc3c2)CC1	Autofluor 339 2.18 (not shown: DPM-DC inhibit)
Cc1ccc2c(c1)-c1ccccc1S(=O)(=O)N2	Autofluor 339 3.72 (not shown: DPM-DC inhibit)
C=CCOC(=O)COc1ccc2c(C)c(C)c(=O)oc2c1	Autofluor 339 2.1 (not shown: DPM-DC inhibit)
Nc1ccc2c3c(cccc13)CC2	Autofluor 339 2.3 (not shown: DPM-DC inhibit)
Cc1nn(-c2ccccc2)c2sc(C(=O)OC3CCOC3=O)cc12 (stereo not given)	Autofluor 339 5 (not shown: DPM-DC inhibit)
CCNc1cc2oc(=O)c(CN3CCOCC3)c(C)c2cc1C	Autofluor 339 2.24 (not shown: DPM-DC inhibit)
CCCCc1cc2c(c(NC(=O)CC)n1)c(=O)oc1ccccc12	Autofluor 339 2.2
Cc1cc(NCCN2CCOCC2)n2ncc(-c3ccccc3)c2n1	none
COc1cc(OC)c(NC(=O)c2ccco2)cc1Cl	none
O=C(NC(Cc1ccccc1)c1nc2ccccc2[nH]1)C1CC(=O)N(c2ccc3c(c2)OCCO3)C1 (stereo not given)	none
Cc1nnc2sc(-c3cccc4ccccc34)nn12	Autofluor 339 2.25
O=C(c1cc(-c2ccco2)on1)N1CCCc2ccccc21	MK inhibit 50.0, PMK inhibit 31.0
COC(=O)c1cc2c(C)nn(-c3ccccc3)c2s1	none
Nc1nnc(SCC(=O)NCc2ccc3c(c2)OCO3)s1	none
CNc1oc(-c2ccccc2)nc1C#N	Autofluor 339 2.1 (not shown: DPM-DC inhibit)
Clc1ccc2oc(-c3ccccc3)nc2c1	none
CC1CN(S(=O)(=O)c2cccc(C(=O)OCc3cc(=O)oc4cc(O)ccc34)c2)CC(C)O1 (stereo not given)	Autofluor 339 3.4 (not shown: DPM-DC inhibit)
CCOc1ccccc1CNC(=O)C1CCN(C(=O)c2sccc2-n2cccc2)CC1	none
O=c1c2c(nc3c(-c4cccc(Br)c4)c[nH]n13)CCCC2	Autofluor 339 2.66
O=C(O)c1cc(-c2ccco2)[nH]n1	none
O=C(c1cccn2c(=O)c3ccccc3nc12)N1CCN(c2ccccn2)CC1	none
CCCOc1ccc(C2C(C(=O)OC)=CN(CCOC)C=C2C(=O)OC)cc1	Autofluor 339 2.6 (not shown: DPM-DC inhibit)
O=C(Nc1ccc2nc(-c3cccs3)[nH]c2c1)c1cccs1	Autofluor 339 2.35
Cc1cccc(N2C(N)=C(C#N)C(C#N)(C#N)C2c2ccccc2)c1 (stereo not given)	Autofluor 339 2.7
CCOc1ccc(Nc2nc(NCCN3CCOCC3)nc(OC)n2)cc1	none
CCN(CC)CCN1C(=O)c2ccccc2NC1c1cc(OC)c(OC)c(OC)c1 (stereo not given)	Autofluor 339 2.3 (not shown: DPM-DC inhibit)
O=C1CC(c2ccco2)CC2=C1C(c1ccccc1)n1nc(C(F)(F)F)nc1N2 (stereo not given)	Autofluor 339 2.8
COc1ccc2[nH]c(=O)c(CN(C)C(=O)c3ccncc3)cc2c1	Autofluor 339 2.02
CC(=O)c1cc2c(cc1NC(=O)CSc1nnc(C)s1)OCO2	Autofluor 339 2
Cc1ccc(N(C(=O)C2CCCC2)C2C=CS(=O)(=O)C2)cc1C (stereo not given)	none
NC(=O)c1ccsc1NC(=O)COC(=O)c1ccccc1NCc1ccco1	Autofluor 339 2.1 (not shown: DPM-DC inhibit)
COc1ccc2[nH]c(=O)c(CN(C(C)=O)C3CCCCC3)cc2c1	Autofluor 339 3.48 (not shown: DPM-DC inhibit)
CCn1c2c(c3cc(Cl)ccc31)CCCC2=O	none
O=c1c2ccccc2nc2n1CCCCN2	Autofluor 339 3.8 (not shown: DPM-DC inhibit)
CCOc1nc(-c2ccccc2)ccc1-c1noc(COc2ccccc2)n1	Autofluor 339 2.9
COCCN1C(=O)C(=O)/C(=C(/O)c2ccc(OCC(C)C)cc2)C1c1cccnc1 (stereo not given)	none
CCC(C)NC(=O)c1ccccc1NC(=O)CN1C(=O)c2ccccc2S1(=O)=O (stereo not given)	none
Cc1cc(C)c2c(n1)nn1c(C)c(CCC(=O)NCc3ccco3)c(C)nc21	Autofluor 339 2.1 (not shown: DPM-DC inhibit)
CCCn1c2ccccc2c2nc3ccccc3nc21	Autofluor 339 2.4
CCc1nc(NC(C)C)c2oc3ccccc3c2n1	none
CS(=O)(=O)c1nc(-c2cccs2)cc(C(F)(F)F)n1	Autofluor 339 2.2 (not shown: DPM-DC inhibit)
CCOc1ccc(-n2c(=O)c3c(C)c(C)sc3n(CC(=O)NCc3ccco3)c2=O)cc1	none
CN(C)c1ccc(-c2nn3c(C4CCCCC4)nnc3s2)cc1	Autofluor 339 2.5
Cn1c(-c2ccccc2)cc(=O)c2ccccc21	none
Cc1ccc(-c2noc(CN3C(C)CCCC3C)n2)cc1 (stereo not given)	none
CC(C)(C)NC(=O)c1ccccc1-c1nc(-c2ccccc2Cl)no1	none
CCOc1cc2[nH]c(=O)n(CCC(=O)N3CCN(c4ccccc4OC)CC3)c(=O)c2cc1OCC	none
CCN(CC)C(=O)COc1cccc2ccccc12	none
CC1(C)CC(n2c(NCCO)nc3c(c2=O)C2(CCCC2)Cc2ccccc2-3)CCO1 (stereo not given)	Autofluor 339 2 (not shown: DPM-DC inhibit)
CCc1cccc(C)c1NC(=O)C1=C(C(=O)O)CCCC1	none
Cc1cc(C)n2c(SCC(=O)N(C)C3CCS(=O)(=O)C3)nnc2n1 (stereo not given)	PMK inhibit 25
Cc1cccc(OCc2nc(C#N)c(N3CC(C)CC(C)C3)o2)c1 (stereo not given)	none
CCCOc1ccc2c(C)c(CC(=O)OC)c(=O)oc2c1	Autofluor 339 3.7 (not shown: DPM-DC inhibit)
Cc1nc2cc(C(=O)O)ccc2s1	none
Cc1sc2nc3c4ccccc4c(NCc4ccco4)nn3c(=O)c2c1C	Autofluor 339 4.7 (not shown: DPM-DC inhibit)
CC(C(=O)NC1CCCC1)N(C(=O)c1snc(C(N)=O)c1N)c1ccc2c(c1)OCCO2 (stereo not given)	none
CCOC(=O)c1c(NC(=O)c2nc3n(n2)C(C(F)F)CC(C)N3)sc2c1CCCC2 (stereo not given)	Autofluor 339 5.1 (not shown: DPM-DC inhibit)
COc1cc2[nH]c(=O)n(CCC(=O)NC3CCCC3)c(=O)c2cc1OC	Autofluor 339 2
CCOC(=O)c1sc(=NC(=O)c2cc(OC)c(OC)c(OC)c2)n(C)c1C	Autofluor 339 4.3 (not shown: DPM-DC inhibit)
COc1cc(NC(=O)c2cc(-c3ccco3)on2)c(OC)cc1Cl	Autofluor 339 4.6 (not shown: DPM-DC inhibit)
